High-throughput results deposited in PubChem BioAssay by National Center for Advancing Translational Sciences (NCATS).
ELG1 DNA repair: qHTS screen for small molecules that inhibit ELG1-dependent DNA repair in human embryonic kidney (HEK293T) cells expressing luciferase-tagged ELG1. AID 504467, 2011. 330,000 tested, 2.3% active. Potency, µM (series often up to 46.1 µM), most hits filed as inhibitors. HEK293T ELG1-luciferase reporter, luminescence, 16 h; DNA damage induced by 5-fluorouridine; note: nearly all actives have a fitted effect of over 55% in size
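DMSO vehicle served as the neutral condition. Each well held 2,000 cells given 5-fluorouridine plus compound; after 16 hr at 37 °C/5% CO2, ONE-Glo was added and luciferase measured 30 min later.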
Giardia killer: Small Molecules that selectively kill Giardia lamblia: qHTS; Giardia lamblia trophozoite viability; activity change, % at 7.66 µM, hits read low; 340,000 tested, 0.15% active; in the data active = activity change below about -80%; inconclusive = between about -30% and that limit;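 note: parasites exposed to compound for two days anaerobically before the ATP read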
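Media and compound were dispensed first, then trophozoites at 100 cells/well; plates sat 48 hrs at 37 deg C without oxygen before ATP luminescence reagent was added and read after 15-30 min at room temperature.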
DT40 TDP1 CPT: qHTS for Inhibitors of human tyrosyl-DNA phosphodiesterase 1 (TDP1): qHTS in cells in presence of CPT. chicken DT40 Tdp1-/-;hTDP1 cells + 20 nM CPT, ATP luminescence, 48 h. Potency, µM (titrated, usually from 46.2 µM), most hits filed as inhibitors. 420,000 tested, 12% active. AID 686979, 2013; note: nearly all actives have a fitted effect of over 55% in size
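Cell growth measured by CellTiter-Glo luminescence after a minimum 48 h, 37 C compound exposure with 20 nM CPT in Tdp1-knockout DT40 cells stably expressing hTDP1, seeded 400/well; qHTS titration format.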
TDP1 block: qHTS Assay for Inhibitors of Tyrosyl-DNA Phosphodiesterase (TDP1). 350,000 tested, 0.28% active. Tyrosyl-DNA phosphodiesterase 1 (Homo sapiens), Q9NUW8. Potency, µM (doses to about 130 µM), most hits filed as inhibitors. recombinant TDP1, AlphaScreen DNA substrate cleavage. AID 485290, 2010; note: nearly all actives have a fitted effect of over 40% in size
Target sequence (Q9NUW8 whole entry, looked up): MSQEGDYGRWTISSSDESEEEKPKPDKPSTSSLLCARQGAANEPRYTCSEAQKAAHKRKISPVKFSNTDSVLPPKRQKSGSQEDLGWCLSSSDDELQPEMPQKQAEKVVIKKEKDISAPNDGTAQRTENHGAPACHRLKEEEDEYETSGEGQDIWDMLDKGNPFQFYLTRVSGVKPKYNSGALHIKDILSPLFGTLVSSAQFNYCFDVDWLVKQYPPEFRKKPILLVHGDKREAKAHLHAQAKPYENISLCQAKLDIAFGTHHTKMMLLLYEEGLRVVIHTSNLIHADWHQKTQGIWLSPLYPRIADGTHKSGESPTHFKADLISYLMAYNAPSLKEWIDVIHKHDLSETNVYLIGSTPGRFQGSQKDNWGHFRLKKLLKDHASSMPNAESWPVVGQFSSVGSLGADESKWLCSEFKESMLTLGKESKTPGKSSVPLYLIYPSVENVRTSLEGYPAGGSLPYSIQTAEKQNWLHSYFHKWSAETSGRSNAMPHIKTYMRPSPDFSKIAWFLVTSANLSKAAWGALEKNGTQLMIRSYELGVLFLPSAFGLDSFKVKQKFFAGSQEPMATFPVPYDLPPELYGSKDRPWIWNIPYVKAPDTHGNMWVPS
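Enzyme-compound mixtures sat 15 min at room temperature, followed by a 5 min reaction with 15 nM final substrate and 10 min with AlphaScreen beads. Recombinant human Tdp1 was used at 1 nM final.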
DT40 TDP1 no CPT: qHTS for Inhibitors of human tyrosyl-DNA phosphodiesterase 1 (TDP1): qHTS in cells in absence of CPT; DT40 Tdp1-/- hTDP1 cells, no CPT, ATP luminescence, 48 h; Potency, µM (highest dose often 46.2 µM), most hits filed as inhibitors; 420,000 tested, 15% active; AID 686978, 2013; note: nearly all actives have a fitted effect of over 55% in size
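Seeded 400 DT40-hTDP1 cells/well (vehicle DMSO, no 20 nM CPT); pinned compounds; ≥48 hr at 37 °C; CellTiter-Glo luminescence as viability measure.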
IL-1B inflam inh: qHTS for Inhibitors of Inflammasome Signaling: IL-1-beta AlphaLISA Primary Screen; AID 743279, 2014; activity change, % at 57.5 µM; 360,000 tested, 4.7% active; THP-1 LPS/ATP IL-1B secretion, AlphaLISA, 16 h; stronger effect = lower value; in the data active = activity change below about -50%; inconclusive = mostly about -30% to -49%
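THP-1 cells pretreated 1 hr with compounds (up to 57.5 uM final), then stimulated with LPS (250 ng/mL final) plus ATP (1.25 mM final); secreted IL-1B measured by AlphaLISA after 16 hr, decreased signal indicating inhibition.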
Of the large screens only hits and unclear results are named; the others gave an inactive call. Shown are actives, neighbours in structure and some others; about 19% of the full set was active somewhere. Unless noted, calls come from the whole dose curve; as a rule, active = well fitted curve in the direction sought with a large enough effect; inconclusive = small, poorly fitted or top-dose-only effect, or another doubt; inactive = no such curve, though single readings can be large; an effect the other way counts as inactive or inconclusive.

COc1cccc(CNC(=O)CSc2ccc(-c3sc(-c4ccccc4)nc3C)nn2)c1	DT40 TDP1 CPT inconclusive, DT40 TDP1 no CPT 18µM (no result: ELG1 DNA repair, Giardia killer, IL-1B inflam inh)
Cc1noc(C)c1NC(=O)Nc1ccc2c(c1)C(=O)N([C@H](C)CO)C[C@@H](C)[C@@H](CN(C)S(=O)(=O)c1cn(C)cn1)OCCCC[C@H](C)O2	none (no result: ELG1 DNA repair, Giardia killer, TDP1 block)
CCCCn1c(SCC(=O)Nc2cc(C(F)(F)F)ccc2Cl)nnc1C(CC)N(C)C (stereo not given)	DT40 TDP1 CPT inconclusive, DT40 TDP1 no CPT 21µM
BrC(/C=N/N1CCN(Cc2ccccc2)CC1)=C/c1ccccc1	ELG1 DNA repair inconclusive, DT40 TDP1 CPT 13µM, DT40 TDP1 no CPT 6.5µM, IL-1B inflam inh -82
CS(=O)(=O)N1CCC2(CC1)CN(Cc1ccc(C#N)cc1)C2	none (no result: ELG1 DNA repair, Giardia killer, TDP1 block, IL-1B inflam inh)
COc1ccc(S(=O)(=O)NCc2ccc(C(=O)N3CCc4ccccc4C3)cc2)cc1	ELG1 DNA repair inconclusive, DT40 TDP1 CPT 23µM, DT40 TDP1 no CPT 23µM
CCOC(=O)c1cccc(NC(=O)c2sc3nc[nH]c(=O)c3c2C)c1	DT40 TDP1 CPT inconclusive, DT40 TDP1 no CPT inconclusive (no result: ELG1 DNA repair, Giardia killer, IL-1B inflam inh)
O=C(c1cc(-c2ccc(F)cc2)nc2ccccc12)N1CCN(C2CCS(=O)(=O)C2)CC1 (stereo not given)	DT40 TDP1 CPT inconclusive
COc1ccc(-n2nc(C(=O)NCc3ccco3)c3c4ccccc4n(C)c3c2=O)cc1Cl	ELG1 DNA repair inconclusive, DT40 TDP1 CPT inconclusive, DT40 TDP1 no CPT 10.3µM
COc1ccccc1COCC(O)CNCCc1ccc(C(F)(F)F)cc1 (stereo not given)	DT40 TDP1 CPT inconclusive, DT40 TDP1 no CPT inconclusive, IL-1B inflam inh -78 (no result: TDP1 block)
COc1cccc(C(=O)Cn2c(N3CCCCC3)nc3c2c(=O)n(C)c(=O)n3C)c1	DT40 TDP1 CPT inconclusive, DT40 TDP1 no CPT 18µM
CN(C)c1ncnc2c1ncn2[C@H]1CN(Cc2ccccc2)C[C@@H](CO)O1	none (no result: ELG1 DNA repair, Giardia killer, TDP1 block)
O=C(NCC(c1ccco1)N1CCCCC1)c1cc2c(s1)CCCC2 (stereo not given)	DT40 TDP1 CPT 18µM, DT40 TDP1 no CPT 16µM
CC(=O)NC(Cc1cccc(C)c1)C(=O)NC1CCN(S(=O)(=O)c2ccccc2)CC1 (stereo not given)	none (no result: TDP1 block)
Cc1ccc(N2C(=O)CC(Sc3ccccc3C(=O)O)C2=O)cc1C (stereo not given)	DT40 TDP1 CPT 4.1µM, DT40 TDP1 no CPT 12µM
COc1cccc(CNC(=O)[C@@H]2CCCN2C(=O)[C@@H]2CCCN2C(=O)c2ccc(Cl)cc2)c1	DT40 TDP1 CPT inconclusive, DT40 TDP1 no CPT inconclusive (no result: ELG1 DNA repair, Giardia killer, TDP1 block)
C#Cc1cccc(C(=O)NCc2nc(-c3cccc(NC(=O)c4ccccn4)c3)oc2C)c1	DT40 TDP1 CPT inconclusive, DT40 TDP1 no CPT 23.1µM (no result: ELG1 DNA repair, Giardia killer, TDP1 block, IL-1B inflam inh)
C[C@H](CSC(=O)c1ccccc1)C(=O)N1C[C@@H](Sc2ccccc2)C[C@H]1C(=O)O	none (no result: ELG1 DNA repair, Giardia killer, TDP1 block, IL-1B inflam inh)
O=C(c1ccc(COc2c(F)c(F)cc(F)c2F)o1)N1CCN(c2ccc(Cl)cc2)CC1	ELG1 DNA repair inconclusive, DT40 TDP1 CPT 13µM, DT40 TDP1 no CPT 16.4µM
O=C(OCc1cccc(Cl)c1)c1cc([N+](=O)[O-])ccc1N1CCOCC1	DT40 TDP1 CPT inconclusive, DT40 TDP1 no CPT inconclusive, IL-1B inflam inh inconclusive
COc1ccc(C(=O)Nc2nnc(S(=O)(=O)N3CCOCC3)s2)cc1	none
Cc1ccc(C)c(Nc2nc3ccccc3[nH]2)c1	IL-1B inflam inh -94 (no result: ELG1 DNA repair, TDP1 block)
COc1cccc(OCc2cc(C(=O)NCCc3cccc(C)n3)no2)c1	none
Cc1ccc(CNC(=O)Cn2c(=O)cc(C(F)(F)F)c3c(C)nn(C)c32)cc1	none (no result: ELG1 DNA repair, Giardia killer, IL-1B inflam inh)
CNC(=O)C1(C(F)(F)F)C/C(=C\Cc2ccccc2)CCCO1 (stereo not given)	none (no result: ELG1 DNA repair, DT40 TDP1 CPT, DT40 TDP1 no CPT, IL-1B inflam inh)
